IDH1 R132H inh: qHTS for Inhibitors of mutant isocitrate dehydrogenase 1 (IDH1): qHTS | Isocitrate dehydrogenase [NADP] cytoplasmic (Homo sapiens), O75874 | IDH1-R132H enzyme, NADPH consumption, diaphorase/resazurin fluorescence | Potency, µM (doses to about 76.6 µM), hits mostly inhibitors | hit rate 0.093% among 390,000; further: nearly all actives have a fitted effect of over 65% in size
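IDH1-R132H (0.5 ug/mL) preincubated 30 min with compound, then NADPH (0.016 mM) and alpha-KG (2 mM) added; 80 min at RT, pH 7.5. Remaining NADPH coupled via diaphorase/resazurin to fluorescence (540/590 nm); concentration-response curves normalized to no-enzyme control.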
LDHA block: qHTS assay for inhibitors of human lactate dehydrogenase | L-lactate dehydrogenase A chain (Homo sapiens), P00338 | purified LDHA, NADH/diaphorase-resazurin fluorescence; hits give low values | activity change, % (values are at about 110 or 230 µM) | hit rate 0.15% among 480,000; in the data active means activity change below about -30%; inconclusive means mostly about -25% to -30%
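Human LDH5 (2 nM) was incubated with 0.06 mM NADH and 0.2 mM pyruvate for 5 min at room temperature in Tris pH 7.4. Remaining NADH was coupled through diaphorase/resazurin, and resorufin fluorescence was read at 0 and 20 min.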
rTrxR1 inhibitor: qHTS Assay for Inhibitors of Mammalian Selenoprotein Thioredoxin Reductase 1 (TrxR1): qHTS; Thioredoxin reductase 1, cytoplasmic (Rattus norvegicus), O89049; recombinant rTrxR1, NADPH fluorescence consumption, selenite substrate; Potency, µM (doses to about 114 µM), usual class: inhibitors; hit rate 1% among 390,000; AID 588453, 2011; further: nearly all actives have a fitted effect of over 65% in size
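Rat TrxR1 (90 nM in the dispensed reagent) was pre-reduced with 400 uM NADPH for 5 min at room temperature, then incubated with compound for 15 min. After 400 uM selenite was added, NADPH fluorescence (Ex 340/Em 450 nm) was followed for 8 min.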
PKM2 act: qHTS Assay for Activators of Human Muscle isoform 2 Pyruvate Kinase; Pyruvate kinase PKM (Homo sapiens), P14618; purified PKM2, Kinase-Glo ATP luminescence, activation; response scale: 0% is enzyme alone, no compound; Potency, µM (highest dose often 57.5 µM), most hits filed as activators; AID 1631, 2009; hit rate 0.34% among 260,000; further: nearly all actives have a fitted effect of over 55% in size
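Purified hPK-M2 (>95%) run at intermediate activity with 0.1 mM ADP and 0.5 mM PEP in 50 mM imidazole pH 7.2, KCl, MgCl2; 1 h room temperature. ATP formed read by Kinase-Glo luminescence; normalized to uninhibited and no-enzyme controls.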
GLS inhibitor: qHTS for Inhibitors of Glutaminase (GLS) | Glutaminase kidney isoform, mitochondrial (Homo sapiens), O94925 | GLS enzymatic activity, qHTS titration | hit rate 0.21% among 410,000 | Potency, µM (series often up to 45.5 µM), usual class: inhibitors
Target sequence (O94925 whole entry, looked up, canonical isoform): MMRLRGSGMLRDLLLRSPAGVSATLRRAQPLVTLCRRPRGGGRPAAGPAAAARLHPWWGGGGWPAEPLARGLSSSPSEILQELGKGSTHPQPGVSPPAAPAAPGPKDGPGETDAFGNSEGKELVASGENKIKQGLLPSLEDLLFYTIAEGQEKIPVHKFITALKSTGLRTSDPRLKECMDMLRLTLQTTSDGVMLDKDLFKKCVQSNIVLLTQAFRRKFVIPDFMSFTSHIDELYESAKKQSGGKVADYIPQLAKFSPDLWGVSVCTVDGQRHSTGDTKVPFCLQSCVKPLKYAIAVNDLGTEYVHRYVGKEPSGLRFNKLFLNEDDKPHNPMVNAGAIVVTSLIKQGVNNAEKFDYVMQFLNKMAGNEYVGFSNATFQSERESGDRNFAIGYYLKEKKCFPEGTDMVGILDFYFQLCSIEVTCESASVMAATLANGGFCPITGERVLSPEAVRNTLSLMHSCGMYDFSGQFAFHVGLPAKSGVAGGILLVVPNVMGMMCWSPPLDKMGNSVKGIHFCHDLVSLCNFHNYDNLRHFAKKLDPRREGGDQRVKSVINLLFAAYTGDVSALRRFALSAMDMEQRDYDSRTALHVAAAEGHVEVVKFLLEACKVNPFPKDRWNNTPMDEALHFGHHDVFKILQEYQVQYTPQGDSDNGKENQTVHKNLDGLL
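Read-out is an Amplex red fluorescence increase coupled through glutamate oxidase and HRP, measured before and after 30 min room-temperature incubation. hKGA is in 45 mM KH2PO4 (pH 8.2) with 0.02% Tween-20; glutamine added as 1mM solution.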
TrxR1 substrate: qHTS Assay for Substrates of Mammalian Selenoprotein Thioredoxin Reductase 1 (TrxR1): qHTS. purified TrxR1 substrate turnover, NADPH consumption readout. Potency, µM (doses to about 114 µM). hit rate 0.01% among 390,000. AID 588456, 2011; further: nearly all actives have a fitted effect of over 50% in size
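Rat TrxR1, dispensed at 90 nM, was prereduced with 400 uM NADPH (final) for 5 min at ~22 deg C, then incubated with compound 15 min before 400 uM selenite. A first-read NADPH fluorescence drop versus no-compound background flagged substrates.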
Hits are given with their value; ! = a repeat was not active; [ ] = dose if it differs, or a comment. Hits are enriched below; roughly 1.4% of the tested compounds scored in any of these assays. Unless noted, the call rests on the fitted dose curve; in most records, active means well fitted curve in the direction sought with a large enough effect; inconclusive means small, poorly fitted or top-dose-only effect, or another doubt; inactive means no such curve, though single readings can be large; an effect the other way counts as inactive or inconclusive.

Screening COc1ccc(C(=O)Nc2ccc3oc(-c4ccncc4)nc3c2)cc1Br returned LDHA block -33.
For O=C(Nc1ncc2c(n1)CC(c1ccco1)CC2=O)c1ccco1 (stereo not given) the results were IDH1 R132H inh inactive, LDHA block inactive, rTrxR1 inhibitor inactive, PKM2 act 28.2µM, GLS inhibitor inactive and TrxR1 substrate inactive.
COc1ccc(-c2nc(CC(=O)NC3CCN(Cc4ccccc4)CC3)cs2)cc1 was read as LDHA block inactive.
`O=S(=O)(NC(=S)NC1CCCCC1)c1cccs1` gave IDH1 R132H inh inactive, LDHA block inactive, rTrxR1 inhibitor inconclusive, PKM2 act inactive, GLS inhibitor inactive and TrxR1 substrate inactive.
For C/C=C/Cn1c(N2CCCCC2)nc2c1c(=O)[nH]c(=O)n2C the results were LDHA block inactive.
`CCOC(=O)C1(Cc2cccc(OC)c2)CCCN(C(=O)c2ccc(OC)o2)C1` (stereo not given) gave IDH1 R132H inh inactive, LDHA block inactive, rTrxR1 inhibitor 50.1µM, PKM2 act inactive, GLS inhibitor inactive and TrxR1 substrate inactive.
Screening CCOc1ccc(N2C(=O)/C(=C/c3ccco3)N(C)C2=S)cc1 returned IDH1 R132H inh inactive, LDHA block inactive, rTrxR1 inhibitor inconclusive, PKM2 act inconclusive, GLS inhibitor inactive and TrxR1 substrate inactive.
Screening CC(C)(C)c1cc(N2CCOCC2)n2ncc(-c3ccc(Cl)cc3)c2n1 returned IDH1 R132H inh inactive, LDHA block inactive, rTrxR1 inhibitor 89µM, GLS inhibitor inactive and TrxR1 substrate inactive.
Screening CCCCCCC(=O)N(O)C1CC(=O)N(Cc2ccccc2)C1=O (stereo not given) returned IDH1 R132H inh inactive, LDHA block inactive, rTrxR1 inhibitor inactive, PKM2 act inactive, GLS inhibitor inactive and TrxR1 substrate inactive.
`COC(=O)C(CC(=O)c1ccc(Br)cc1)n1cccn1` (stereo not given) gave IDH1 R132H inh inactive, LDHA block inactive, rTrxR1 inhibitor 8.9µM, PKM2 act inactive[11.5 µM], GLS inhibitor inactive and TrxR1 substrate inactive.
O=C(CCS(=O)(=O)c1ccccc1)N1CCCc2ccccc21 was read as IDH1 R132H inh inactive, LDHA block inactive, rTrxR1 inhibitor 70.8µM, PKM2 act inactive, GLS inhibitor inactive and TrxR1 substrate inactive.
`COc1cc2cc(C(=O)N[C@@H](C)C(=O)Nc3ccc4c(c3)OCO4)n(C)c2c(OC)c1OC` gave LDHA block inactive.
Screening CC(=O)Nc1ccc(S(=O)(=O)Nc2nc3ccccc3nc2Nc2ccc(C(=O)O)c(O)c2)cc1 returned IDH1 R132H inh inactive, LDHA block inactive, rTrxR1 inhibitor 79µM, GLS inhibitor inactive and TrxR1 substrate inactive.
For O=C1CCc2cc(S(=O)(=O)Nc3cccc(Cl)c3)ccc2N1 the results were LDHA block inactive and GLS inhibitor inactive.
For N#Cc1ccc(OCCOc2ccc3ccc(=O)oc3c2)cc1 the results were LDHA block inactive.
Fc1ccc(SCc2ccnc(Cl)c2)cc1 was read as LDHA block inactive.
CSc1nnc(NC(=O)c2nc(S(=O)(=O)Cc3cccc(C)c3)ncc2Cl)s1 was read as IDH1 R132H inh inactive, LDHA block inactive, rTrxR1 inhibitor inconclusive, GLS inhibitor inactive and TrxR1 substrate inactive.
For Cc1nn(CCc2nc(-c3ccccc3)cs2)c2[nH]c(=O)cc(C(F)(F)F)c12 the results were LDHA block inactive.
Screening COC(=O)c1ccccc1NC(=O)CN(C)S(=O)(=O)c1c(C)noc1C returned LDHA block inactive.
`COc1cc2c(cc1NC(=O)CSc1nnc(Cc3cccs3)n1C)oc1ccccc12` gave IDH1 R132H inh inactive, LDHA block inactive, rTrxR1 inhibitor inactive, PKM2 act inactive, GLS inhibitor inactive and TrxR1 substrate inactive.
For CCN(CC(=O)Nc1ccc(NC(C)=O)cc1)Cc1c(O)ccc2cc(Br)ccc12 the results were IDH1 R132H inh inactive, LDHA block inactive, rTrxR1 inhibitor 6.31µM, PKM2 act inactive, GLS inhibitor inactive and TrxR1 substrate inactive.
For C/C(=N\NC(=O)c1ccccc1O)c1c(O)cc(C)oc1=O the results were IDH1 R132H inh inactive, LDHA block inactive, rTrxR1 inhibitor inactive, PKM2 act inactive, GLS inhibitor inactive and TrxR1 substrate inactive.
Nc1nnnn1/N=C/c1ccc(Br)cc1 was read as IDH1 R132H inh inactive, LDHA block inactive, rTrxR1 inhibitor inactive, PKM2 act inactive, GLS inhibitor inactive and TrxR1 substrate inactive.
Screening COCCCNCCCOc1ccc(C(C)(C)c2ccccc2)cc1 returned IDH1 R132H inh inactive, LDHA block inactive, rTrxR1 inhibitor inactive, PKM2 act inactive, GLS inhibitor inactive and TrxR1 substrate inactive.
`O=C1C(Cl)=C(N2CCC(C(=O)O)CC2)C(=O)c2ccccc21` gave IDH1 R132H inh inactive, LDHA block inactive, rTrxR1 inhibitor 1.12µM, PKM2 act inactive, GLS inhibitor inactive and TrxR1 substrate inactive.
CC1CCCC(NC(=O)COC(=O)/C=C/c2ccco2)C1C (stereo not given) was read as IDH1 R132H inh inactive, LDHA block inactive, rTrxR1 inhibitor 22.4µM, GLS inhibitor inactive and TrxR1 substrate inactive.
For N#Cc1c(N)n[nH]c1CCCNC(=O)c1cc(-c2cccs2)nc2ccccc12 the results were LDHA block inactive.
`Cc1c(C#N)c(NC(=O)CCl)n(Cc2ccccc2)c1C` gave IDH1 R132H inh inactive, LDHA block inactive, rTrxR1 inhibitor 3.55µM, PKM2 act inactive, GLS inhibitor inactive and TrxR1 substrate inactive.
For CCOc1cc(-c2ccc(OC(=O)c3ccc(OC)cc3)c(OC)c2)cc(=O)c2c(C)oc(C)c12 the results were IDH1 R132H inh inactive, LDHA block inactive, rTrxR1 inhibitor 35µM, GLS inhibitor inactive and TrxR1 substrate inactive.
`Cc1ccccc1NC(=O)CCN1C(=O)c2ccccc2Sc2ncccc21` gave IDH1 R132H inh inactive, LDHA block inactive, rTrxR1 inhibitor inconclusive, GLS inhibitor inactive and TrxR1 substrate inactive.
For O=C(CCN1CCc2ccccc2C1)c1ccc2c(c1)OCCO2 the results were IDH1 R132H inh inactive, LDHA block inactive, rTrxR1 inhibitor 0.56µM, PKM2 act inactive, GLS inhibitor inactive and TrxR1 substrate inactive.
For Cc1ccc(/C=N/Nc2nc(C(C)(C)C)cs2)o1 the results were IDH1 R132H inh inactive, LDHA block inactive, rTrxR1 inhibitor inconclusive, PKM2 act inactive, GLS inhibitor inactive and TrxR1 substrate inactive.
